Reference: the supplement of paper PMC11732987, “Enantioselective OTUD7B fragment discovery through chemoproteomics screening and high-throughput optimisation” (Communications Chemistry, 2025)

Key:
Experiment in all cases: log2 ratio of Biotin-Ahx-Ub-VS probe labelling (fragment/DMSO); higher = less target engagement (more negative = stronger competition), active = hit call of the paper (q ≤ 0.05, log2 ratio ≤ -1)
Conditions in all cases: compound concentration: 200 uM; treatment time: 3 h
USP34 = USP34 (UniProt Q70CQ2)
Summary of the method: (§1)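 Average log2 ratios of fragment over vehicle were obtained by unpaired t-test from global-median-normalised Spectronaut label-free quantities. Proteins with ≥2 unique peptides were included. HEK293T lysate (495 µg per sample) was treated in triplicate with fragment at 200 µM or vehicle for 3 h, then with Biotin-Ahx-Ub-VS at 0.5 µM final for 1 h, and labelled DUBs were NeutrAvidin-enriched and run by diaPASEF LC-MS/MS.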

USP36 = target: T1, USP36 (UniProt Q9P275)
T1 sequence (whole entry): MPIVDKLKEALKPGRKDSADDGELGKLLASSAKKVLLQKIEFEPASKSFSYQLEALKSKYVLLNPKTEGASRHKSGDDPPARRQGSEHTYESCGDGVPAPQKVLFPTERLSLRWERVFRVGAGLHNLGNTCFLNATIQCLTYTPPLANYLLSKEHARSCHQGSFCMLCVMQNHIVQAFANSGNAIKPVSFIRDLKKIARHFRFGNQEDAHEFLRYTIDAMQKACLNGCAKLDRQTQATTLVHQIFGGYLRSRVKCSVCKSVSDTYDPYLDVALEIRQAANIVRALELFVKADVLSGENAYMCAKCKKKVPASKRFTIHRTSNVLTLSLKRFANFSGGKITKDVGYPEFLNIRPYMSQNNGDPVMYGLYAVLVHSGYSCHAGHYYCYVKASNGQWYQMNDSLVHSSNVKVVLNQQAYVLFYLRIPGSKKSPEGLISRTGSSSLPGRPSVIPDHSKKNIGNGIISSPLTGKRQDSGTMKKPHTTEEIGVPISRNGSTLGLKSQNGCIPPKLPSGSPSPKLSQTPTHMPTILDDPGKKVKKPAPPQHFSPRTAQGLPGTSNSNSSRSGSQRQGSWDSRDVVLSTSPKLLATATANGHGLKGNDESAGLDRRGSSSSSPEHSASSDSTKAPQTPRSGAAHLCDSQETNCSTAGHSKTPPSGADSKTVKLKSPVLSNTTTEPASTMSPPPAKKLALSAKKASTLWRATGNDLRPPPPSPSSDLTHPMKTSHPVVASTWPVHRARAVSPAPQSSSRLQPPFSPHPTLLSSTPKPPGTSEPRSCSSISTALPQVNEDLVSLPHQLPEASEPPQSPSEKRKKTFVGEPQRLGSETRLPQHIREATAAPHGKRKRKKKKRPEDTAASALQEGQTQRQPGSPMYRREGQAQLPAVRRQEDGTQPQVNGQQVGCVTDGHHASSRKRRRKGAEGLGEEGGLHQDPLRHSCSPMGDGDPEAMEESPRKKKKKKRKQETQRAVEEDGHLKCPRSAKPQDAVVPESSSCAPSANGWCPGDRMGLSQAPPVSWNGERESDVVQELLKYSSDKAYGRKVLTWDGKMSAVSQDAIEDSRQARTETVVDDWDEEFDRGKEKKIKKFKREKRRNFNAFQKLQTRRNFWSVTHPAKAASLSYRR
Summary of the method: as §1

USP38 = target: T2, USP38 (UniProt Q8NB14)
T2 sequence (whole entry): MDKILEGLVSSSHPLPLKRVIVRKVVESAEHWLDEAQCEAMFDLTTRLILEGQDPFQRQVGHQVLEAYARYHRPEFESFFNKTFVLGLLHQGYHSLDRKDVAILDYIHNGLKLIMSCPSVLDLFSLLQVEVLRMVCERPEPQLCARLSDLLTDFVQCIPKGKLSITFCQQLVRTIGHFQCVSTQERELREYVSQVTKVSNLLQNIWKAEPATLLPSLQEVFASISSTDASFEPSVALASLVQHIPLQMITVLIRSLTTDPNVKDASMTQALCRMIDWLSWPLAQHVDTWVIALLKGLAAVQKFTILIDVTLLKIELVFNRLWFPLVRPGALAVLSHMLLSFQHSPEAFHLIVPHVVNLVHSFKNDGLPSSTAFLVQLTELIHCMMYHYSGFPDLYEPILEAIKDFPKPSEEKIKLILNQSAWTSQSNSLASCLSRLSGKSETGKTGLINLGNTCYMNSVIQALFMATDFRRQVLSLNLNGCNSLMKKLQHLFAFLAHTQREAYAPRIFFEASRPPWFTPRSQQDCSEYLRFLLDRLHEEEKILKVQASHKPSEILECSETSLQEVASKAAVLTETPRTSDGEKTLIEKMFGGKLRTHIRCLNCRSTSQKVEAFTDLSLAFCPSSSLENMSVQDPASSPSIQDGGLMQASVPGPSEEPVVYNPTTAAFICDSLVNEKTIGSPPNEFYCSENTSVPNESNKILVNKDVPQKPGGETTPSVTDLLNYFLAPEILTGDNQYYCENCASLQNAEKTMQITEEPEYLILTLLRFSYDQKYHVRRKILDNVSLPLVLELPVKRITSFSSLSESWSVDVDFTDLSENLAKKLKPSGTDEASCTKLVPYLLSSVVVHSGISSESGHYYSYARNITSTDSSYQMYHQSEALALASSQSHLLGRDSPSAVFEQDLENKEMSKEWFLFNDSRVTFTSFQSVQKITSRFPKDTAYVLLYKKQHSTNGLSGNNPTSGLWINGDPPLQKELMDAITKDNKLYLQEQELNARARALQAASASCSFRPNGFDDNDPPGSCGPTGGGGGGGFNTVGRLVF
Summary of the method: as §1

USP39 = target: T3, USP39 (UniProt Q53GS9)
T3 sequence (whole entry): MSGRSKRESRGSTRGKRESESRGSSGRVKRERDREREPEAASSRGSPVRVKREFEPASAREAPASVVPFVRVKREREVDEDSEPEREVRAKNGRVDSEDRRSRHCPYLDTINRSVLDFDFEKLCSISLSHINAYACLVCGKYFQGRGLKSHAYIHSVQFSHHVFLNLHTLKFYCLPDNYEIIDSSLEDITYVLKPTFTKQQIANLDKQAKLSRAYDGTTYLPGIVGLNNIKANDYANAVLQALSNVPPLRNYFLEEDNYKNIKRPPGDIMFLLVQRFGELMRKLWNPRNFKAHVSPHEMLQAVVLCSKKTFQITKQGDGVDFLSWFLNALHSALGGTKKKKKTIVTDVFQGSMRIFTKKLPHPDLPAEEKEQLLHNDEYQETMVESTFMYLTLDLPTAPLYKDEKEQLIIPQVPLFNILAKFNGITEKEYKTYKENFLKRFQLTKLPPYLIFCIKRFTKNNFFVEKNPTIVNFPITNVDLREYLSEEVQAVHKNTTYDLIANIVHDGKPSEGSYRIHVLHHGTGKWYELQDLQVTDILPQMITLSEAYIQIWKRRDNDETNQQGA
Summary of the method: as §1

USP4 = target: T4, USP4 (UniProt Q13107)
T4 sequence (whole entry): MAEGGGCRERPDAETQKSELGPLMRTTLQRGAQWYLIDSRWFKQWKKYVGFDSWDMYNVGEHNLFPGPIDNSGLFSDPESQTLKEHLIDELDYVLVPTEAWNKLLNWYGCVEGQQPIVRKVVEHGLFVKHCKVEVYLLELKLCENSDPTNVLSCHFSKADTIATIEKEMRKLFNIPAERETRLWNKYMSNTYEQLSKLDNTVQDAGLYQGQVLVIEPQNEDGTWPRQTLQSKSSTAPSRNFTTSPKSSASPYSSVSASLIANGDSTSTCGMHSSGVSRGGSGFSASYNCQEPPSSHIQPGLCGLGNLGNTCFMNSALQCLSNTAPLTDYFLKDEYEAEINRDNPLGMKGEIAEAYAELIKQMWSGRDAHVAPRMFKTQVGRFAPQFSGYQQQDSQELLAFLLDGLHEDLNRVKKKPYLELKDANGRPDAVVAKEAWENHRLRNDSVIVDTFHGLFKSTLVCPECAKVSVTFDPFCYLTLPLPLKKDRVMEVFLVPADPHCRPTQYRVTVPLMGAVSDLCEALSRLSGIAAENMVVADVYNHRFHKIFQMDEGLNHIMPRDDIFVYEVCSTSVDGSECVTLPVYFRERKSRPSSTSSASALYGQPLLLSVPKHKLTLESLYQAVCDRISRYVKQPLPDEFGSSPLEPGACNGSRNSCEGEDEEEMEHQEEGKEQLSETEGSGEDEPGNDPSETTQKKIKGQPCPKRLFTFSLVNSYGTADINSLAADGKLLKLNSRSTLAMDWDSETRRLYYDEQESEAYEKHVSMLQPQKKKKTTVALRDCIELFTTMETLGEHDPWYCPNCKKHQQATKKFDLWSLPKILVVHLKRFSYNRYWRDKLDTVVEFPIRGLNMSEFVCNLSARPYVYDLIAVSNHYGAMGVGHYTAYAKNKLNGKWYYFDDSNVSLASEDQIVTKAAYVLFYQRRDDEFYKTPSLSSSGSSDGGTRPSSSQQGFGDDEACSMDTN
Summary of the method: as §1

Measured: log2 ratio of Biotin-Ahx-Ub-VS probe labelling

Chain of USP34 (Q70CQ2 whole entry, the tested form may be a part): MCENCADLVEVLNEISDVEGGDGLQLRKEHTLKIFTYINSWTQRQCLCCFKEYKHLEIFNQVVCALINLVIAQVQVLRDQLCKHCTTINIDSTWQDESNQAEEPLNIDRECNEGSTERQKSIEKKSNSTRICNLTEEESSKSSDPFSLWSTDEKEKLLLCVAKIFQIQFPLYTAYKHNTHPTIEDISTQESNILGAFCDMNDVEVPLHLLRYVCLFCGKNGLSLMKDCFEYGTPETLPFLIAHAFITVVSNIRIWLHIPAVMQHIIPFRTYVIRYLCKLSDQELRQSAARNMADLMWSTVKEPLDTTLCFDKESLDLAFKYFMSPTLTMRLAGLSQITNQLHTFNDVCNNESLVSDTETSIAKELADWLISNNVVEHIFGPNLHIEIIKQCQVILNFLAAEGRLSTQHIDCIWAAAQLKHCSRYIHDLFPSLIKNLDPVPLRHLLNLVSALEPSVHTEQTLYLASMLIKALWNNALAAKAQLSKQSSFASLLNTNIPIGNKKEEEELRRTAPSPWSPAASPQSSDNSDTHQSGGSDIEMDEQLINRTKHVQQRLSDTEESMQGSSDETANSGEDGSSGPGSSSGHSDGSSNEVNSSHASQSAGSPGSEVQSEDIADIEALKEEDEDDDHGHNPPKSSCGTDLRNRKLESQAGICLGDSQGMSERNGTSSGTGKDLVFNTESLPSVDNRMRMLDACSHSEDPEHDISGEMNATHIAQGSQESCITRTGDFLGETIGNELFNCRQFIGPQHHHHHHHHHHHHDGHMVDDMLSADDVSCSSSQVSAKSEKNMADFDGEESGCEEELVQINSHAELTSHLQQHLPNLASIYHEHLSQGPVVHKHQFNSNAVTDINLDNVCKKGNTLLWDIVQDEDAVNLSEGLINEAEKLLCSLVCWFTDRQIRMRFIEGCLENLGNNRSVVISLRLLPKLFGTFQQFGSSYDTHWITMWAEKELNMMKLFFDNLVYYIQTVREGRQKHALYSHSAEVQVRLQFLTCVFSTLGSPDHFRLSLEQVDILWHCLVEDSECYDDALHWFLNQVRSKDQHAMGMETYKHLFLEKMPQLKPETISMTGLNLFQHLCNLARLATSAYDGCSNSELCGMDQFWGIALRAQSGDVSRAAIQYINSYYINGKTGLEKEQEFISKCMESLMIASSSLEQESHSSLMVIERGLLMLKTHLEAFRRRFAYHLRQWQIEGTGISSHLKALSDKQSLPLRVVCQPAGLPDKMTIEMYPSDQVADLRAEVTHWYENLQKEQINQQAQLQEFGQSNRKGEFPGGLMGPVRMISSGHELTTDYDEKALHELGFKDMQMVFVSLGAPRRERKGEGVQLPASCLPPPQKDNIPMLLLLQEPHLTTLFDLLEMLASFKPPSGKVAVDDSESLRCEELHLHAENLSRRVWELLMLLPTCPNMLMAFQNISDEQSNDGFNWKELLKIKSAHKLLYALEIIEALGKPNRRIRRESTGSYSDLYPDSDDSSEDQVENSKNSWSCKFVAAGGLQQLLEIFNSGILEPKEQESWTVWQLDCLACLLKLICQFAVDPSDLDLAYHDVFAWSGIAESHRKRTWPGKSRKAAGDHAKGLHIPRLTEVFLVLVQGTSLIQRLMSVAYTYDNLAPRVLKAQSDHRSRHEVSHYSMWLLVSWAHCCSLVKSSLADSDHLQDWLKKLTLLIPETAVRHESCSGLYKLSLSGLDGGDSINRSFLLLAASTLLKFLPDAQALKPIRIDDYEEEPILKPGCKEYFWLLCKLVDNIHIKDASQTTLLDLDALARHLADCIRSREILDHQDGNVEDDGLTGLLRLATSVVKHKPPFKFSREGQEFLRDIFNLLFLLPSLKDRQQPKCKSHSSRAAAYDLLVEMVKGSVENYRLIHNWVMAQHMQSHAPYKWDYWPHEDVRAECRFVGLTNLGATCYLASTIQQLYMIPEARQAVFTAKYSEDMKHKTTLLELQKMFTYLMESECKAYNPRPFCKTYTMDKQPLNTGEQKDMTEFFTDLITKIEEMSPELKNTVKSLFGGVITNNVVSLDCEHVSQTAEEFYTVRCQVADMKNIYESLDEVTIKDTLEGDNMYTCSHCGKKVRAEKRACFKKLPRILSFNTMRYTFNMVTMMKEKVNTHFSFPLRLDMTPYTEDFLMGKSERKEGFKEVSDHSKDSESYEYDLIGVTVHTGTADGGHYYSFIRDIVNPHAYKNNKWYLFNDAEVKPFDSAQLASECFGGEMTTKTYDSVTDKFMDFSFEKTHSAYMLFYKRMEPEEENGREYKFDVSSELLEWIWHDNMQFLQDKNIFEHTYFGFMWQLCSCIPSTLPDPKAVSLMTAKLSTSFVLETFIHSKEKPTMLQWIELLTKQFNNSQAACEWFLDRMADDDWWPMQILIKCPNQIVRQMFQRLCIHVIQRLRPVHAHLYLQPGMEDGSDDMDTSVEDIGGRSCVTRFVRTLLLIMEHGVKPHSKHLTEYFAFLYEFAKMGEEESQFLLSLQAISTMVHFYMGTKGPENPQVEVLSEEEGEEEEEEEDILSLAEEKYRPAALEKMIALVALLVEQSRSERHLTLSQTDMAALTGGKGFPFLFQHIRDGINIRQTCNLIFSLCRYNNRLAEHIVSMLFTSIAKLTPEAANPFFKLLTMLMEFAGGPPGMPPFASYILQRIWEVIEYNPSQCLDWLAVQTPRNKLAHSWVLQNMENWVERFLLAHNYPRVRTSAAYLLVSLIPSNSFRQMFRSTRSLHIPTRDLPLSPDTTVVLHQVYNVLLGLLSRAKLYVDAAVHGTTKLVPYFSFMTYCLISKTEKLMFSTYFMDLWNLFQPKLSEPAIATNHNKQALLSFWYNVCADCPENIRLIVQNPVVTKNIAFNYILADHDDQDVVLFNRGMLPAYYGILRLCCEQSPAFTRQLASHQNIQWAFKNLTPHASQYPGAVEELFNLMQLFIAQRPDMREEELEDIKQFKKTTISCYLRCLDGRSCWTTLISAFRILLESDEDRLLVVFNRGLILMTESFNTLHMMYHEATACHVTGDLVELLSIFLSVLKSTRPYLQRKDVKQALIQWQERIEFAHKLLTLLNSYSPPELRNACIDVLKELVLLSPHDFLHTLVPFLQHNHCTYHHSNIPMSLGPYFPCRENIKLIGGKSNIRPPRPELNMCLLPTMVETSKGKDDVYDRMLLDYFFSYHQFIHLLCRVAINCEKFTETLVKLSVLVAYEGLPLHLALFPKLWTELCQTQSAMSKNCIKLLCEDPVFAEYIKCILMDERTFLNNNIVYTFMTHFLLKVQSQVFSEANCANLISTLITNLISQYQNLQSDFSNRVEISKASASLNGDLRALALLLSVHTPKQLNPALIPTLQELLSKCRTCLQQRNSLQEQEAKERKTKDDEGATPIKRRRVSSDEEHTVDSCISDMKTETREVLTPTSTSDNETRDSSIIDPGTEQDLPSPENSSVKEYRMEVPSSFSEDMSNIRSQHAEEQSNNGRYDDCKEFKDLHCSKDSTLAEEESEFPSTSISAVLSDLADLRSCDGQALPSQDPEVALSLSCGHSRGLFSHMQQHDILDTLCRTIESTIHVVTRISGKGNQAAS

NC(=O)C1CCCN(C(=O)CCl)C1 (stereo not given)
inactive: USP34 -0.00128 | USP36 0.0237 | USP38 -0.242 | USP39 -0.334 | USP4 -0.0203
